Data as given in the supplement of paper PMC6555819.

Experiments:
Test in all cases: PBM binding z-score (relative to random genomic background probes); higher = stronger binding; sequences stand for … in GC…GCGATTGACAGCGTAGAATGAAGG
[1] = test system: FXR:RXRa (NR concentration 270 nM, RXRa partner concentration 90 nM)
Method in brief: (§1)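 Custom Agilent 4×180K protein-binding microarrays carried double-stranded probes, each with a 34-nt variable region. These regions held direct-repeat seeds, single-nucleotide variants, half-site ablations and random human genomic background sequences. Ligand-free nuclear receptor dimers were incubated on the arrays for 1 h, antibodies against each partner (one per run) detected binding, and scanned fluorescence was regression-normalized. Binding z-scores take the random background probes as reference.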

[2] = test system: LXRa:RXRa (NR concentration 270 nM, RXRa partner concentration 90 nM)
Method in brief: as §1

[3] = test system: LXRa homodimer (NR concentration 270 nM)
Method in brief: as §1

[4] = test system: LXRb:RXRa (NR concentration 270 nM, RXRa partner concentration 90 nM)
Method in brief: as §1

[5] = test system: LXRb homodimer (NR concentration 270 nM)
Method in brief: as §1

[6] = test system: PPARa:RXRa (NR concentration 270 nM, RXRa partner concentration 90 nM)
Method in brief: as §1

[7] = test system: PPARg:RXRa (NR concentration 180 nM, RXRa partner concentration 90 nM)
Method in brief: as §1

[8] = test system: PPARg:RXRa 270nM:90nM, anti-RXR (NR concentration 270 nM, RXRa partner concentration 90 nM)
Method in brief: as §1

[9] = test system: PPARg:RXRa 30nM:10nM, anti-RXR (NR concentration 30 nM, RXRa partner concentration 10 nM)
Method in brief: as §1

[10] = test system: PPARg:RXRa 90nM:30nM, anti-RXR (NR concentration 90 nM, RXRa partner concentration 30 nM)
Method in brief: as §1

[11] = test system: PPARg:RXRa DBDmut IVT, anti-RXR (DBD mutation: RXRa K156A/R161A, NR concentration 270 nM, RXRa partner concentration 90 nM)
Method in brief: as §1

[12] = test system: PPARg:RXRa IVT, anti-PPARg (NR concentration 270 nM, RXRa partner concentration 90 nM)
Method in brief: as §1

[13] = test system: PPARg DBDmut:RXRa IVT, anti-PPARg (DBD mutation: PPARg1 K132A/R137A, NR concentration 270 nM, RXRa partner concentration 90 nM)
Method in brief: as §1

[14] = test system: PPARg DBDmut IVT, anti-PPARg (DBD mutation: PPARg1 K132A/R137A, NR concentration 270 nM)
Method in brief: as §1

[15] = test system: PPARg homodimer (NR concentration 180 nM)
Method in brief: as §1

[16] = test system: PXR:RXRa (NR concentration 270 nM, RXRa partner concentration 90 nM)
Method in brief: as §1

[17] = test system: PXR homodimer (NR concentration 270 nM)
Method in brief: as §1

[18] = test system: RARa:RXR (NR concentration 270 nM, RXRa partner concentration 90 nM)
Method in brief: as §1

[19] = test system: RARa homodimer (NR concentration 270 nM)
Method in brief: as §1

[20] = test system: RARb:RXRa (NR concentration 270 nM, RXRa partner concentration 90 nM)
Method in brief: as §1

| Sequence | PBM binding z-score [1] | PBM binding z-score [2] | PBM binding z-score [3] | PBM binding z-score [4] | PBM binding z-score [5] | PBM binding z-score [6] | PBM binding z-score [7] | PBM binding z-score [8] | PBM binding z-score [9] | PBM binding z-score [10] | PBM binding z-score [11] | PBM binding z-score [12] | PBM binding z-score [13] | PBM binding z-score [14] | PBM binding z-score [15] | PBM binding z-score [16] | PBM binding z-score [17] | PBM binding z-score [18] | PBM binding z-score [19] | PBM binding z-score [20] |
| --- | --- | --- | --- | --- | --- | --- | --- | --- | --- | --- | --- | --- | --- | --- | --- | --- | --- | --- | --- | --- |
| CGTCAAAGTTCAACGTAACGTAACAGAAAGCAGC | 6.54 | 5.59 | 2.98 | 3.72 | 1.38 | 4.94 | 4.58 | 4.97 | 2.08 | 3.84 | 0.266 | 1.76 | 0.727 | 1.04 | 2.48 | 4.4 | 2.41 | 3.07 | 1.3 | 5.18 |
| TCGAGTAGGTTAGTCGGGGCAGTCAGCCAACATA | 0.0181 | -0.31 | -0.676 | 0.0169 | -0.869 | 0.556 | -0.388 | 0.946 | 0.987 | 0.955 | 2.19 | 1.95 | -0.923 | -0.0532 | -0.451 | -0.323 | -0.507 | 0.0728 | -0.469 | 0.59 |
| CCGGCTAGGTCAATGGTCAGCTAAAGCAGCTCGC | 3.18 | 1.98 | -0.137 | 1.48 | -0.304 | 2.91 | 3.63 | 4.32 | 1.63 | 4.03 | 3.12 | 2.61 | -1.05 | -0.801 | 0.684 | 0.817 | -0.491 | 1.75 | 0.248 | 3.8 |
| ACAGACAGGTGAGTGAAGGTAACTAAGCTGGACG | 0.105 | -0.0477 | -0.437 | -0.48 | -0.463 | 0.107 | 0.457 | -0.0366 | -0.0843 | -0.406 | 0.098 | 0.719 | -0.328 | -0.677 | -0.864 | -0.279 | -0.0557 | 0.0664 | 0.112 | 0.425 |
| ATATGTAGGTTACATCCGGGTGATTCAGGCTATG | 0.452 | 4.47 | 0.517 | 1.64 | 0.268 | 3.54 | 5.24 | 4.39 | 1.74 | 3.56 | 6.76 | 7.32 | 2.76 | 2.26 | 1.49 | 0.723 | 0.414 | 0.999 | 0.428 | 1.05 |
| TCTTGTAGATCAAGCATGTTAAGAAAGCCTGAGT | 0.693 | 0.403 | -0.106 | 0.334 | -0.513 | 0.796 | -0.182 | 1.46 | 2.56 | 2.01 | 1.83 | 0.509 | 0.824 | -0.00587 | -0.0678 | 0.378 | 0.162 | 0.466 | 0.241 | -0.0485 |
| TGAATGAGGATATAAGATCAGGGAACGTTGCAAA | 0.013 | -0.248 | -0.305 | -0.404 | -0.253 | -0.127 | 0.623 | 0.286 | 0.757 | 0.775 | -0.556 | 0.057 | 0.56 | 0.888 | 0.688 | -0.114 | 0.099 | 0.0893 | 0.416 | -0.402 |
| AGAATGAGGTTATTAAGATCAGCGAATTGCGGTC | 1.3 | 1.23 | 0.0436 | 1.11 | -0.0862 | 2.49 | 1.47 | 1.85 | 0.288 | 1.29 | 3.16 | 2.5 | 0.614 | 0.292 | 0.609 | 1 | 0.607 | 1.22 | 0.18 | 1.27 |
| CCTACTGGGCCACGAGAGGTCATTGATTCAGTGA | 3.4 | 4.47 | 4.55 | 3.57 | 0.302 | 4.09 | 4.45 | 4.16 | 1.68 | 3.1 | 6.03 | 5.58 | -0.253 | -0.977 | 3.46 | 5.52 | 2.52 | 5.15 | 1.39 | 3.27 |
| TATACAGGGTCAAAAGCCAGAGTACGAATGTCGA | 5.93 | 5.72 | 1.74 | 4.3 | 2.65 | 5.48 | 6.57 | 6.01 | 3.42 | 5.08 | 1.58 | 3.89 | 1.82 | 1.55 | 1.9 | 3.49 | 0.526 | 4.49 | 0.877 | 3.73 |
| AATACAGGGTCATCGTAGGCCATAGTACGCACAG | 7.3 | 6.74 | 3.23 | 4.97 | 1.39 | 6.02 | 6.89 | 6.05 | 2.98 | 4.83 | 3 | 4.39 | 3 | 2.05 | 3.8 | 5.45 | 0.773 | 5.17 | 0.832 | 4.27 |
| GCAGACAGGTGAAACGCAGGGAACTCAGGGTGGC | -0.391 | -0.181 | -0.294 | -0.514 | -1.21 | 0.613 | 0.488 | -0.246 | -0.526 | -0.424 | 0.902 | 0.213 | 0.0548 | -0.787 | 0.0817 | -0.255 | -0.624 | 0.127 | -0.901 | 0.545 |
| ACTCGAAGGACAAAGGTCAGAGCTACGCCAGTGA | 4.03 | 3.98 | 1.41 | 3.57 | 0.35 | 4.95 | 6.73 | 6.23 | 5.02 | 6.39 | 0.648 | 3.42 | -0.0022 | -0.263 | 2.57 | 3.58 | 0.743 | 4.28 | 0.861 | 4.7 |
| TCTTGTAGATCAACAGGAGGTTAACAAAGATCGA | 0.166 | 1.73 | 0.274 | 1.3 | -0.158 | 1.69 | 0.373 | 1.39 | 2.62 | 1.92 | 1.52 | 1.09 | 0.689 | 0.664 | 0.353 | 1.08 | 0.0367 | 1.36 | -0.353 | 0.717 |
